PubChem BioAssay (Tox21)
Results filed as inconclusive are left out. The source made the active and inactive calls. Unless noted, calls follow the shape of the dose curve; as a rule, active = well fitted curve in the direction sought with a large enough effect in the repeat runs; inconclusive = weak or mixed curves; inactive = no such curve, though single readings can be large; an effect the other way counts as inactive or inconclusive.

Tests used:
[1] = qHTS assay to identify small molecule agonists of the peroxisome proliferator-activated receptor delta (PPARd) signaling pathway - cell viability counter screen (AID 743211); also: nearly all actives have a fitted effect of over 55% in size
Summary of the method: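 PPARd-bla HEK293H cells (3000/well) were pre-incubated 5 h at 37 C, then exposed to compound for 17 h at 37 C. After 2 h with LiveBLAzer substrate, CellTiter-Glo was added to the same wells; luminescence read after 30 min at room temperature.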

[2] = target: Peroxisome proliferator-activated receptor delta (Homo sapiens) (UniProt Q03181); test: qHTS assay to identify small molecule agonists of the peroxisome proliferator-activated receptor delta (PPARd) signaling pathway (AID 743212; calls by dose curve;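 also: HEK293H cells with PPARd UAS beta-lactamase reporter GeneBLAzer system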)
Summary of the method: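 Beta-lactamase reporter read by fluorescence (LiveBLAzer B/G FRET, 2 h, room temperature). Test agents, in DMSO, incubated at 37 C with PPARd-bla HEK293H cells.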

[3] = qHTS assay to identify small molecule antagonists of the peroxisome proliferator-activated receptor delta (PPARd) signaling pathway - cell viability counter screen (AID 743213); also: nearly all actives have a fitted effect of over 50% in size
Summary of the method: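 HEK293H cells with the PPARd UAS-bla reporter, co-treated 17 h at 37 C with compounds and L165041 (300 nM final), were lysed with CellTiter-Glo. Luminescence indicated viable cell content.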

[4] = target: Peroxisome proliferator-activated receptor delta (Homo sapiens) (UniProt Q03181); test: qHTS assay to identify small molecule antagonists of the peroxisome proliferator-activated receptor delta (PPARd) signaling pathway (AID 743215; active = well fitted inhibition curve with a large enough effect in the signal ratio in the repeat runs, not every such curve was filed as active; the % refers to the signal ratio;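 also: cells stimulated with agonist L165041 at 300 nM final during compound exposure; series mostly up to about 62 µM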)
Summary of the method: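 Screen format: qHTS, antagonist mode. HEK293H PPARd-bla cells received compound and 300 nM L165041 (final), 17 h, 37 C. Beta-lactamase detected via FRET substrate fluorescence, 2 h, room temperature.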

[5] = qHTS assay to identify small molecule agonists of the farnesoid-X-receptor (FXR) signaling pathway - cell viability counter screen (AID 743218); also: nearly all actives have a fitted effect of over 45% in size
Summary of the method: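 Same-well cytotoxicity check on FXR-UAS-bla HEK 293T cells: 5 h attachment, 16 h compound at 37 C, CellTiter-Glo luminescence read at room temperature after 30 min.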

[6] = qHTS assay to identify small molecule antagonists of the farnesoid-X-receptor (FXR) signaling pathway - cell viability counter screen (AID 743221; active = well fitted cell-killing curve with a large enough effect in the repeat runs, not every such curve was filed as active; also: nearly all actives have a fitted effect of over 50% in size)
Summary of the method: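 GeneBLAzer FXR-UAS-bla HEK 293T cells, compound plus chenodeoxycholic acid (50 uM final), 16 h at 37 C. CellTiter-Glo added to the same wells after the beta-lactamase read; luminescence read after 30 min at room temperature as viability.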

[7] = target: Vitamin D3 receptor (Homo sapiens) (UniProt P11473); test: qHTS assay to identify small molecule antagonists of the vitamin D receptor (VDR) signaling pathway (AID 743223; active = well fitted inhibition curve with a large enough effect in the signal ratio in the repeat runs, not every such curve was filed as active; the % refers to the signal ratio)
Summary of the method: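 VDR-bla cells were treated with compound plus 3 nM final 1alpha,25-dihydroxyvitamin D3 for 16 h at 37C. Beta-lactamase reporter read by B/G FRET substrate fluorescence after 2 h at room temperature. qHTS format.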

[8] = qHTS assay to identify small molecule agonists of the vitamin D receptor (VDR) signaling pathway - cell viability counter screen (AID 743224); also: series mostly up to about 63 µM; nearly all actives have a fitted effect of over 50% in size
Summary of the method: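 Counter screen for cytotoxicity: VDR-bla cells at 2,000 cells/well, 16 h compound exposure, then CellTiter-Glo luminescence after the beta-lactamase measurement.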

[9] = qHTS assay to identify small molecule agonists of the NFkB signaling pathway - cell viability counter screen (AID 1159515; calls by dose curve; also: series mostly up to about 61 µM; nearly all actives have a fitted effect of over 55% in size)
Summary of the method: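 Counter screen run alongside the NFkB-bla agonist assay: ME-180 reporter cells exposed to compounds for 5 hr, then lysed with CellTiter-Glo in the same wells. Luminescence, read after 30 min, reflects viable cells.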

[10] = qHTS assay to identify small molecule agonists of the endoplasmic reticulum stress response signaling pathway (AID 1159516; active = well fitted activation curve with a large enough effect in the signal ratio in the repeat runs, not every such curve was filed as active; the % refers to the signal ratio)
Summary of the method: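 For this screen, HeLa cells stably carrying beta-lactamase under the ER stress response element received test compounds, positive controls or DMSO for 5 hr at 37 C; B/G FRET substrate was then added and dual-wavelength emission recorded.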

[11] = qHTS assay to identify small molecule agonists of the endoplasmic reticulum stress response signaling pathway - cell viability counter screen (AID 1159517; calls by dose curve; also: series mostly up to about 61 µM; nearly all actives have a fitted effect of over 50% in size)
Summary of the method: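 Cytotoxicity of test compounds toward ESRE-bla HeLa cells was assessed after 5 hr exposure. The luminescent CellTiter-Glo signal was measured 30 min after reagent addition.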

[12] = qHTS assay to identify small molecule antagonists of the retinoid-related orphan receptor gamma (ROR-gamma) signaling pathway - cell viability counter screen (AID 1159520); also: nearly all actives have a fitted effect of over 50% in size
Summary of the method: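 Tet-on ROR gamma CHO cells (1,000/well) were plated 4 hr, given compounds in DMSO for 2 hr at 37 C, then induced with 1 uM final doxycycline for 16 hr. Viability was read as ATP by CellTiter-Glo luminescence after 30 min.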

[13] = target: Nuclear receptor ROR-gamma (Homo sapiens) (UniProt P51449); test: qHTS assay to identify small molecule antagonists of the retinoid-related orphan receptor gamma (ROR-gamma) signaling pathway (AID 1159521)
Summary of the method: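 Tet-on ROR-gamma CHO cells with ROR response element-luciferase reporter; compounds added 2 hr before 1 uM doxycycline induction, then 16 hr at 37 C. Antagonism scored as decreased ONE-Glo luminescence.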

[14] = qHTS assay to identify small molecule agonists of the AP-1 signaling pathway - cell viability counter screen (AID 1159525; calls by dose curve; also: nearly all actives have a fitted effect of over 55% in size)
Summary of the method: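 Each titration point was normalised to DMSO and tetra n-octyl ammonium bromide controls. The read was Cell Titer Glo luminescence after 30 min at RT, following 5 h compound exposure of ME-180 AP-1-bla cells at 37 °C.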

[15] = qHTS assay to identify small molecule agonists of the AP-1 signaling pathway (AID 1159526; calls by dose curve)
[16] = target: Retinoic acid receptor RXR-alpha (Homo sapiens) (UniProt P19793); test: qHTS assay to identify small molecule agonists of the RXR signaling pathway (AID 1159527; calls by dose curve; also: nearly all actives have a fitted effect of over 35% in size; also: potency is read from the fitted curve at half-maximal effect)
Summary of the method: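 GeneBLAzer RXR-alpha-UAS-bla HEK 293T cells in 2% charcoal-stripped FBS medium were exposed to compounds for 16 hr at 37 C in agonist mode. Beta-lactamase reporter read as 460/530 nm FRET ratio after 2 hr substrate loading.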

[17] = target: Vitamin D3 receptor (Homo sapiens) (UniProt P11473); test: qHTS assay to identify small molecule agonists of the vitamin D receptor (VDR) signaling pathway (AID 743222; calls by dose curve)
Summary of the method: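 Using LiveBLAzer B/G FRET detection, agonism was scored in VDR-bla cells exposed overnight (16 h, 37C) to DMSO-dissolved compounds; substrate incubation was 2 h at room temperature.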

[18] = qHTS assay to identify small molecule antagonists of the vitamin D receptor (VDR) signaling pathway - cell viability counter screen (AID 743225); also: nearly all actives have a fitted effect of over 50% in size
Summary of the method: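 VDR-UAS-bla HEK 293T cells were plated and incubated 4 h at 37C, then dosed with compound plus 3 nM (final) 1-alpha,25-dihydroxyvitamin D3 for 16 h. After the 2 h beta-lactamase read, viability in the same wells was read as CellTiter-Glo luminescence after 30 min at room temperature.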

[19] = target: Bile acid receptor (Homo sapiens) (UniProt Q96RI1); test: qHTS assay to identify small molecule antagonists of the farnesoid-X-receptor (FXR) signaling pathway (AID 743217; active = well fitted inhibition curve with a large enough effect in the signal ratio in the repeat runs, not every such curve was filed as active; the % refers to the signal ratio)
Summary of the method: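 Quantitative HTS, beta-lactamase reporter format: FXR-UAS-bla HEK 293T cells co-treated 16 h at 37 °C with compounds and 50 uM final chenodeoxycholic acid, then read by B/G FRET fluorescence.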

[20] = target: Bile acid receptor (Homo sapiens) (UniProt Q96RI1); test: qHTS assay to identify small molecule agonists of the farnesoid-X-receptor (FXR) signaling pathway (AID 743220; active = well fitted activation curve with a large enough effect in the signal ratio in the repeat runs, not every such curve was filed as active; the % refers to the signal ratio)
Summary of the method: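 FXR-UAS-bla HEK 293T cells carrying a UAS-driven beta-lactamase reporter were plated for 5 h at 37C/5% CO2, then exposed to DMSO-dissolved Tox21 10K compounds for 16 h at 37C. A LiveBLAzer B/G FRET substrate was loaded for 2 h at room temperature before fluorescence reading.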

Measured: Potency

Retinoic acid receptor RXR-alpha (Homo sapiens), sequence (P19793 whole entry, looked up): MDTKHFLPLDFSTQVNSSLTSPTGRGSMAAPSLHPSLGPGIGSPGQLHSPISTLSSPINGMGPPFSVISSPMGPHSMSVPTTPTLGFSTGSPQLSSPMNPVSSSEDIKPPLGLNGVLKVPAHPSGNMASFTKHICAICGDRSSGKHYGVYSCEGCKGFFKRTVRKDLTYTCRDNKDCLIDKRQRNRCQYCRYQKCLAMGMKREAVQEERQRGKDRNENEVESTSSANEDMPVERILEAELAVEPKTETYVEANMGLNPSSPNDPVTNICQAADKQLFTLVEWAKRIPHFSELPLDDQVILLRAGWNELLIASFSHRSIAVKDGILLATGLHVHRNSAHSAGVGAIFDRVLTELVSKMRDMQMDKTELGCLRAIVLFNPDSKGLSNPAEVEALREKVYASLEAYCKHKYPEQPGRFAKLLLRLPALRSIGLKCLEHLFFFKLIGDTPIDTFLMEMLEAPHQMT
Vitamin D3 receptor (Homo sapiens), sequence (P11473 whole entry, looked up): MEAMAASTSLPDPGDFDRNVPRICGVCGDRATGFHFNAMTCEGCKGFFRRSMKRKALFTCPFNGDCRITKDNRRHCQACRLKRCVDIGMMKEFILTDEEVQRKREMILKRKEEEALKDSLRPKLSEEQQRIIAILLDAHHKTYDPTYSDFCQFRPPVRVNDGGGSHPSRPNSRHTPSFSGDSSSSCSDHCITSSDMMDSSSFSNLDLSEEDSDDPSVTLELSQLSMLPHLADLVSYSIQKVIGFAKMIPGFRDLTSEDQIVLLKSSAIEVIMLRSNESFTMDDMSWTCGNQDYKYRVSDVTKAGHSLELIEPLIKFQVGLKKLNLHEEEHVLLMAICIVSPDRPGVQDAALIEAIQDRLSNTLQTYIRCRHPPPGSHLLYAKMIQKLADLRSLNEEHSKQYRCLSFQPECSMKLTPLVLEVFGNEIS
Peroxisome proliferator-activated receptor delta (Homo sapiens), sequence (Q03181 whole entry, looked up): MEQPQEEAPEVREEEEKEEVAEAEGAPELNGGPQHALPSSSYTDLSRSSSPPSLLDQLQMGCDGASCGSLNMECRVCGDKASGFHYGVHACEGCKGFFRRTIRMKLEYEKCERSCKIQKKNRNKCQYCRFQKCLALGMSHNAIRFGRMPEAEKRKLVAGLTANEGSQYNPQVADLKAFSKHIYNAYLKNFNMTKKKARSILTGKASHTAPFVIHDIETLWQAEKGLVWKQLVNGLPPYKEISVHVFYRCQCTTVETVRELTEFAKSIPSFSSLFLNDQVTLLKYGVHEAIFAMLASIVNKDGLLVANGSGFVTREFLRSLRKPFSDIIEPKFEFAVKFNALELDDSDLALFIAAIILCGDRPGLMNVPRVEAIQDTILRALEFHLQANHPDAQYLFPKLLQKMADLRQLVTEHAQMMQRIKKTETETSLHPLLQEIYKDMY
Bile acid receptor (Homo sapiens), sequence (Q96RI1 whole entry, looked up): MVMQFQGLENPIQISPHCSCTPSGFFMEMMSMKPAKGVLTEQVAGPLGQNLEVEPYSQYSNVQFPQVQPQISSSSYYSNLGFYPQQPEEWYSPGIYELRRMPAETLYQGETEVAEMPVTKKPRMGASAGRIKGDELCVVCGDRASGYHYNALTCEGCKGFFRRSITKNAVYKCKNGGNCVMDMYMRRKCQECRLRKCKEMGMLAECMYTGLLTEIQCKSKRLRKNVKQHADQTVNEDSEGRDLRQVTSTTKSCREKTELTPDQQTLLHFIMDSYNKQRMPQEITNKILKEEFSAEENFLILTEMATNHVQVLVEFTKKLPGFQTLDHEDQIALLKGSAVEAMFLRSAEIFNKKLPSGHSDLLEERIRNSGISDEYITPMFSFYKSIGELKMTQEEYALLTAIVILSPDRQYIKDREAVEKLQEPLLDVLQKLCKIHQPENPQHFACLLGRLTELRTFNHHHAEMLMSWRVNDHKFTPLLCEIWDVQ

CCC1(CC)C(=O)NC(=O)NC1=O
not listed: [17] | [18] | [19] | [20]
inactive: all other assays above

CCOP(=O)(SC(C)CC)N1CCSC1=O (stereo unspecified)
active: [16] 11 µM
not listed: [19] | [20]
inactive: all other assays above

CCc1ccccc1N
not listed: [3] | [19] | [20]
inactive: all other assays above

CC(C)(C)N(NC(=O)c1ccc(Cl)cc1)C(=O)c1ccccc1
not listed: [19] | [20]
inactive: all other assays above

C[C@H]1O[C@H](OC2[C@@H](O)[C@@H](O)C(O)[C@H](O)[C@H]2O)[C@@H](N)C[C@@H]1N=C(N)C(=O)O (stereo partly specified)
not listed: [2] | [7] | [17] | [19] | [20]
inactive: all other assays above

C[N+](C)(C)CC1CO1 (stereo unspecified)
not listed: [7] | [8] | [17] | [19] | [20]
inactive: all other assays above

CN1C(=O)CN=C(c2ccccc2)c2cc([N+](=O)[O-])ccc21
not listed: [7] | [17] | [19] | [20]
inactive: all other assays above

ClCc1ccccc1Cl
not listed: [2] | [3] | [4] | [7]
inactive: all other assays above
